Experimental data: PubChem BioAssay (Tox21)
Values joined by “and” are separate entries in the source; they are usually repeats but may differ in a detail not shown here. Identical values can stand only once. Records with an inconclusive call do not appear. Active and inactive are the calls of the source. Unless noted, calls follow the shape of the dose curve; as a rule, active = well fitted curve in the direction sought with a large enough effect in the repeat runs; inconclusive = weak or mixed curves; inactive = no such curve, though single readings can be large; an effect the other way counts as inactive or inconclusive.

Legend:
[1] = qHTS assay to identify small molecule antagonists of the estrogen related receptor (ERR) signaling pathway - cell viability counter screen (AID 1224818);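 also: viability measured after 17.5 h of compound exposure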
Method in brief: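 Cytotoxicity counter screen: fluorescence from CellTiter-Fluor, added after 17.5 h compound exposure at 37 C and read 30 min later. ERR cell line seeded at 2,000 cells/well, preincubated 6 h before dosing.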

[2] = qHTS assay to identify small molecule antagonists of the estrogen related receptor (ERR) signaling pathway (AID 1224819;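 also: luminescence from an ERR-driven luciferase reporter measured with One-Glo reagent; nearly all actives have a fitted effect of over 50% in size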)
Method in brief: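 LOPAC library screened for antagonism as reduced One-Glo luminescence in ERR reporter cells (2,000/well). Compounds were added after 6 h pre-incubation and left 18 h at 37C; reading followed a 30 min room-temperature reagent step.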

[3] = qHTS assay to identify small molecule agonists of the estrogen related receptor (ERR) signaling pathway (AID 1224820)
Method in brief: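 Following a 6 h settling period, 2,000 ERR cells per well receive DMSO-dissolved compounds by pin tool and incubate 18 h at 37 C; agonist activity is scored from One-Glo luminescence read 30 min post-addition.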

[4] = tested on: estrogen-related receptor alpha (ERRalpha) with PGC-1alpha coactivator, human; experiment: qHTS assay to identify small molecule antagonists of the estrogen related receptor signaling pathway with the pleiotropic PPARgamma coactivator (PGC) (AID 1224821; calls by dose curve;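 also: lower luminescence signal means antagonism of PGC/ERR signalling; nearly all actives have a fitted effect of over 50% in size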)
Method in brief: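 Screening used NTP's PGC/ERR cells, dosed via pin tool with compound in DMSO alongside positive and negative controls. After 18 h at 37 C, One-Glo reagent sat 30 min at room temperature before luminescence detection.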

[5] = qHTS assay to identify small molecule agonists of the estrogen related receptor signaling pathway with the pleiotropic PPARgamma coactivator (PGC) (AID 1224823)
Method in brief: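 In this quantitative high-throughput screen, an 18 h, 37 C treatment of PGC/ERR cells with compounds in DMSO preceded a One-Glo luminescence read taken after 30 min at room temperature.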

[6] = qHTS assay to identify small molecule antagonists of the estrogen related receptor signaling pathway with the pleiotropic PPARgamma coactivator (PGC) cell viability counter screen (AID 1224822)
Method in brief: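 Viability counter-screen read by fluorescence intensity after 30 min with CellTiter-Fluor at 37 C; PGC/ERR reporter cells were exposed to compounds for 17.5 h at 37 C following a 6 h preincubation.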

[7] = qHTS assay to identify small molecule antagonists of the estrogen related receptor (ERR) signaling pathway from Tox21 library - cell viability counter screen (AID 1224834); also: nearly all actives have a fitted effect of over 30% in size
Method in brief: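 CellTiter-Fluor fluorescence, read after 30 min at 37 C, measures viability of ERR cells. Cells plated at 2,000/well and incubated 6 h before pin-tool compound addition, then exposed 17.5 hours at 37 C.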

[8] = qHTS assay to identify small molecule antagonists of the estrogen related receptor signaling pathway with the pleiotropic PPARgamma coactivator (PGC) from Tox21 10K library - cell viability counter screen (AID 1224840; active = well fitted cell-killing curve with a large enough effect in the repeat runs, not every such curve was filed as active; also: nearly all actives have a fitted effect of over 40% in size)
Method in brief: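 Counter-screen for cytotoxicity: after 17.5 h compound exposure at 37 C, CellTiter-Fluor reagent added to PGC/ERR cells for 30 min and fluorescence read. Cells were seeded at 2,000 per well 6 h before dosing.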

[9] = qHTS assay to identify small molecule antagonists of the estrogen related receptor signaling pathway with the pleiotropic PPARgamma coactivator (PGC) from Tox21 10K library (AID 1224841; call rule not given here; also: actives are mostly falling curves and most rising ones were filed inactive; nearly all actives have a fitted effect of over 50% in size)
Method in brief: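 Luminescence (One-Glo, 30 min at room temperature) after 18 h compound treatment at 37 C of PGC/ERR reporter cells plated at 2,000 cells/well and settled 6 h beforehand.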

[10] = qHTS assay to identify small molecule agonists of the estrogen related receptor signaling pathway with the pleiotropic PPARgamma coactivator (PGC) from Tox21 10K library (AID 1224842); also: nearly all actives have a fitted effect of over 15% in size
Method in brief: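 PGC/ERR reporter cell line, 2,000 cells per well, incubated 6 h at 37 C before 23 nL compound in DMSO was added. After 18 h at 37 C, One-Glo luminescence read following 30 min at room temperature.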

[11] = qHTS assay to identify small molecule antagonists of the estrogen related receptor (ERR) signaling pathway from Tox21 library (AID 1224848); also: nearly all actives have a fitted effect of over 50% in size
Method in brief: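 Compounds dissolved in DMSO are pin-transferred onto ERR reporter cells (2,000 per well) that have settled for 6 h at 37 C. Plates then incubate 18 h at 37 C before ONE-Glo luciferase reagent and a luminescence read 30 min later.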

[12] = qHTS assay to identify small molecule agonists of the estrogen related receptor (ERR) signaling pathway from Tox21 library (AID 1224849; calls by dose curve; also: nearly all actives have a fitted effect of over 15% in size); conditions: ERR reporter cell line, ONE-Glo luciferase, 18 h
Method in brief: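 Luminescent agonist read-out (One-Glo, 30-minute room-temperature incubation) following 18-hour compound treatment at 37 C of the ERR cell line, which had been plated 6 hours before dosing.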

[13] = molecular target: Acetylcholinesterase (Homo sapiens) (UniProt P22303); experiment: Acetylcholinesterase (AChE) small molecule antagonists: colormetric cell-based qHTS assay (AID 1347395; calls by dose curve; also: nearly all actives have a fitted effect of over 30% in size)
Method in brief: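 Colorimetric read-out: DTNB detects thiocholine released when cellular AChE in SH-SY5Y cells hydrolyses acetylthiocholine. Cells attached overnight, received compound for 30 min at 37 C, then substrate mix for 90 min at 37 C.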

[14] = molecular target: Acetylcholinesterase (Homo sapiens) (UniProt P22303); experiment: Acetylcholinesterase (AChE) small molecule antagonists: enzyme-based qHTS assay (AID 1347397; calls by dose curve; also: nearly all actives have a fitted effect of over 55% in size); conditions: Potency: AChE enzyme activity inhibition; outcome: AChE enzyme activity inhibition
Method in brief: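 Colorimetric DTNB read-out of thiocholine released from acetylthiocholine by recombinant human AChE (50 mU/mL as dispensed). Compounds were preincubated 30 min at RT before substrate/DTNB addition, with a 10 min RT reaction.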

[15] = molecular target: Acetylcholinesterase (Homo sapiens) (UniProt P22303); experiment: Acetylcholinesterase (AChE) small molecule antagonists: fluorescence cell-based qHTS assay (AID 1347398; calls by dose curve; also: nearly all actives have a fitted effect of over 50% in size); conditions: Potency: AChE activity; outcome: AChE activity
Method in brief: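 SH-SY5Y, 2,000 cells/well, attached overnight; cmpd 30 min 37 C; acetylthiocholine/Thiolite Green cocktail 40 min RT; fluorescence Ex/Em 490/520 nm.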
% is scaled to controls: 0 for no effect and ±100 for the full control effect.

Acetylcholinesterase (Homo sapiens), sequence (P22303 whole entry, looked up): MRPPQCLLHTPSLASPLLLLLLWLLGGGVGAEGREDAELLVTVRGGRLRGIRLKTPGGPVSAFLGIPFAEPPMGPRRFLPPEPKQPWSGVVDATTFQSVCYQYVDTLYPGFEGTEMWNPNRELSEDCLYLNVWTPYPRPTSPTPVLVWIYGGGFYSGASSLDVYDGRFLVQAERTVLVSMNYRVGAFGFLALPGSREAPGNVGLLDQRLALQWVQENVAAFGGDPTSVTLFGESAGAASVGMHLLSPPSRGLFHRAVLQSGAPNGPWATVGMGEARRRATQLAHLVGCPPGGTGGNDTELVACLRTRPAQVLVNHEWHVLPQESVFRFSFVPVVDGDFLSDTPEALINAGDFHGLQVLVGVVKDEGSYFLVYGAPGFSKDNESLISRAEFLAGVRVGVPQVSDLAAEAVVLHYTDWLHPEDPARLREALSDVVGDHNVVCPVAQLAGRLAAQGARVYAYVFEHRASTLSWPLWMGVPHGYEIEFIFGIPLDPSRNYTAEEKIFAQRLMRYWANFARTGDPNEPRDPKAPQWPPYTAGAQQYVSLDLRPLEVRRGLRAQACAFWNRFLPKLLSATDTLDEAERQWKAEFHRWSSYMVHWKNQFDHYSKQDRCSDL

C[N+](C)(C)CC#CCN1CCCC1=O
inactive: Potency [1] | Potency [2] | Potency [3] | Potency [4] | Potency [5]

COC(=O)N1CCN(C(=O)Cc2ccc(Cl)c(Cl)c2)C(CN2CCCC2)C1 (stereo unspecified)
inactive: Potency [1] | Potency [2] | Potency [3] | Potency [4] | Potency [5]

CCCN1CCO[C@@H]2c3cc(O)ccc3OC[C@H]21
inactive: Potency [1] | Potency [3] | Potency [4] | Potency [6]

CC(C)CC(NP(=O)(O)O[C@@H]1O[C@@H](C)[C@H](O)[C@@H](O)[C@H]1O)C(=O)NC(Cc1c[nH]c2ccccc12)C(=O)O (stereo partly specified)
inactive: Potency [1] | Potency [2] | Potency [3] | Potency [4] | Potency [6] | Potency [5]

CCn1cc(C(=O)O)c(=O)c2ccc(C)nc21
inactive: Potency [1] | Potency [2] | Potency [3] | Potency [4] | Potency [6] | Potency [5] | Potency [7] | Potency [8] | Potency [9] | Potency [10] | Potency [11] | activity change, positive = activation ([12]; at 42.5 µM (top of the series)) 4.67% | activity change, positive = activation ([12]; at 92.4 µM (top of the series)) 4.5% and 0.305% | Potency [13] | Potency [14] | Potency [15]
